{"source": "PubChem BioAssay", "note": "The source made the active and inactive calls. How the calls were made is not given here.", "data": [{"molecular_target": "Pantothenate synthetase (Mycobacterium tuberculosis (strain ATCC 25618 / H37Rv)) (UniProt P9WIL5)", "sequence (P9WIL5 whole entry, looked up)": "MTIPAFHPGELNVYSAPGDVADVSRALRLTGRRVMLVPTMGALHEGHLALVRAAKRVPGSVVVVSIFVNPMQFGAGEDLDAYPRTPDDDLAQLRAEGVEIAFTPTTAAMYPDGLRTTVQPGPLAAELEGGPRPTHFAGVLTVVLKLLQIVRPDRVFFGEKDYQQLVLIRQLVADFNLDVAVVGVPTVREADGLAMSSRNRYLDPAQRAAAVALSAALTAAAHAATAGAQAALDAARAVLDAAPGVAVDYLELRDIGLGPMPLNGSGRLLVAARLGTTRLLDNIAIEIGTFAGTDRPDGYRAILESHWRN", "experiment": "Coupled enzyme confirmation of inhibitors against recombinant Mtb PanC (AID 375);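 further: 0% = full reaction with vehicle and 100% = no enzyme background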", "settings": "coupled enzyme assay; at 10 µM, stronger effect = higher value", "values": [{"compound": "Cc1cc2cc(CN(CC3CCCO3)C(=O)c3cnccn3)c(=O)[nH]c2cc1C", "note": "(stereo not given)", "inhibition": "4% (inactive)"}, {"compound": "O=C(NCCN1CCOCC1)c1ccc(CS(=O)(=O)Cc2ccccc2F)o1", "inhibition": "2% (inactive)"}, {"compound": "Cc1cccc(C(=O)O)c1NC(=O)c1ccc(F)cc1", "inhibition": "1% (inactive)"}, {"compound": "CC1CCN(C(=O)CSc2nnc(-c3cccnc3)n2C2CCCCC2)CC1", "inhibition": "0% (inactive)"}, {"compound": "CCOc1nc(SCCOc2ccccc2)nc(N(C)C)n1", "inhibition": "4% (inactive)"}, {"compound": "COc1cccc(OC)c1OCCCSc1nc(C)cc(=O)[nH]1", "inhibition": "0% (inactive)"}, {"compound": "O=C(O)c1cc2c(s1)CCCC2", "inhibition": "0% (inactive)"}, {"compound": "COc1cccc(C2=NOC(C(=O)Nc3ccc(C(C)=O)cc3)C2)c1", "note": "(stereo not given)", "inhibition": "0% (inactive)"}, {"compound": "Cc1ccccc1OCc1nnc2n1CC(C)S2", "note": "(stereo not given)", "inhibition": "0% (inactive)"}, {"compound": "COc1ccc(N2CCN(C(=O)CN3C(=O)C4CC=CCC4C3=O)CC2)cc1", "note": "(stereo not given)", "inhibition": "0% (inactive)"}, {"compound": "COc1ccccc1N1C(=O)CCC1(C#N)c1ccccc1", "note": "(stereo not given)", "inhibition": "0% (inactive)"}, {"compound": "Cc1ccc(Nc2nc(Oc3ccc(=O)[nH]n3)nc(N(C)C)n2)cc1", "inhibition": "0% (inactive)"}, {"compound": "CCCCCCNC(=O)Cc1c(O)c2ccccc2[nH]c1=O", "inhibition": "5% (inactive)"}, {"compound": "CCc1cccc(NC(=O)Cn2cc3c(n2)CCCC3)c1", "inhibition": "0% (inactive)"}, {"compound": "CCOC(=O)c1cccc(NC(=O)CSc2nc3ccccc3c(=O)n2CC)c1", "inhibition": "0% (inactive)"}, {"compound": "C=CCN1C(=O)/C(=C2/Sc3ccccc3N2C)SC1=Nc1c(C)n[nH]c1C", "inhibition": "1% (inactive)"}, {"compound": "Cc1occc1C(=O)Nc1ccc(S(=O)(=O)N2CCN(C)CC2)cc1", "inhibition": "0% (inactive)"}, {"compound": "Oc1ccc(-c2n[nH]c(=S)n2Cc2ccccc2)cc1", "inhibition": "0% (inactive)"}, {"compound": "CCC(=O)c1ccc(OCC(=O)N2CCc3cc(OC)c(OC)cc3C2)cc1", "inhibition": "0% (inactive)"}, {"compound": "CCn1cc(S(=O)(=O)CC(=O)Nc2ccc(OC)cc2)c2ccccc21", "inhibition": "1% (inactive)"}, {"compound": "Cn1c(=O)c2ncn(CC(=O)NCCOc3ccc(C(C)(C)C)cc3)c2n(C)c1=O", "inhibition": "0% (inactive)"}, {"compound": "CCOC(=O)Cn1nc(-c2ccc(Cl)cc2)cc1N", "inhibition": "0% (inactive)"}, {"compound": "Cc1ccc(-n2nnnc2SCC(=O)N2CCc3ccccc3C2)cc1", "inhibition": "4% (inactive)"}, {"compound": "CCC(c1nnc(SCC(=O)Nc2ccc(C(=O)Nc3ccccc3OC)cc2)o1)N(C)C", "note": "(stereo not given)", "inhibition": "0% (inactive)"}, {"compound": "Cc1ccc(C)c(N2CCN(CCCNC(=O)Cn3cc4c(n3)CCCCC4)CC2)c1", "inhibition": "2% (inactive)"}, {"compound": "CN(C=O)CP(=O)(O)CCN1CCCC1=O", "inhibition": "0% (inactive)"}, {"compound": "CCn1c(=O)c(C(=O)Nc2cccnc2)c(O)c2ccccc21", "inhibition": "0% (inactive)"}, {"compound": "COc1ccc(OCC(O)Cn2c(Br)nc3c2c(=O)[nH]c(=O)n3C)cc1", "note": "(stereo not given)", "inhibition": "11% (inactive)"}, {"compound": "O=C(O)Cc1ccc(-c2ccccc2)cc1", "inhibition": "0% (inactive)"}, {"compound": "CN(C(=O)c1ccno1)c1nnc(-c2cnccn2)s1", "inhibition": "2% (inactive)"}, {"compound": "Cc1cc(/C=N/n2cnnc2)c(C)n1-c1cccc(Cl)c1", "inhibition": "0% (inactive)"}, {"compound": "CC(NS(=O)(=O)c1ccccc1)C(c1cccs1)N1CCN(C)CC1", "note": "(stereo not given)", "inhibition": "4% (inactive)"}, {"compound": "FC(F)Oc1ccc(-c2csc(Cc3nnc4n3CCCCC4)n2)cc1", "inhibition": "0% (inactive)"}, {"compound": "CCOc1ccc(N(C(C)=O)C2C=CS(=O)(=O)C2)cc1", "note": "(stereo not given)", "inhibition": "0% (inactive)"}, {"compound": "Nc1sccc1C(=O)c1ccc(Cl)cc1", "inhibition": "0% (inactive)"}, {"compound": "CC(C)(C)Nc1nc(OCC(F)(F)F)nc(OCC(F)(F)F)n1", "inhibition": "0% (inactive)"}, {"compound": "COc1ccc(CCNc2oc(Cc3cccc4ccccc34)nc2C#N)cc1OC", "inhibition": "5% (inactive)"}, {"compound": "CCN(CC(=O)O)S(=O)(=O)c1cc(Cl)ccc1Cl", "inhibition": "0% (inactive)"}, {"compound": "COC(=O)c1ccccc1NC(=O)Nc1cccs1", "inhibition": "7% (inactive)"}, {"compound": "Nc1ccc(S(=O)(=O)Nc2ncccn2)cc1", "inhibition": "6% (inactive)"}]}]}
